This note sets out measurements from PubChem BioAssay (NCI).

What all share (test): NCI-60 one-dose screen, 48 h (100 = growth as untreated, 0 = no growth, -100 = all killed)
What all share (conditions): 10 µM unless noted

The subject of test [1] is SK-MEL-2 melanoma.
In test [2] the test system is EKVX NSCLC.
The subject of test [3] is SN12C renal.
Test [4] deals with UO-31 renal.
Test [5] deals with TK-10 renal.
Test [6] has as its system ACHN renal.
Test [7] relates to CAKI-1 renal.
Test [8] deals with A498 renal.
For test [9], the system named is CCRF-CEM leukemia.
The test system of test [10] is MOLT-4 leukemia.

Compounds without any hit were thinned out: in the full panel of roughly 83,000, 20% have a hit.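 Treatment: one concentration, 48 hours, 96-well format. Scoring: percent growth, with anything below 10 considered active.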 A number with no mark means an inactive call. Activity calls are given as the source filed them.

Consider `Cc1ccccc1CNc1c2ccccc2nc2ccccc12`, for which the growth in test [1] was 40.2%; in test [2], 38.4%; in [3], 24.3%; in test [4] it was 15.5%; in [5] it was 38.7%; in [6], 11.6%. The growth in [7] is 25.1%; in test [8], -2.25% (active); in test [9] it was 17.6%; in test [10], 8.85% (active).

Turning to `COc1ccc2cc(Cn3cc[n+](Cc4ccc5ccccc5c4)c3)ccc2c1`, the growth is -15.8% (active) in test [1]; 50.5% in [2]; 16.9% in test [3]; 84.4% in test [4]; 9.68% (active) in test [5]; 98.8% in [6]. In addition, the growth in test [7] was 96%; in test [8], 74.7%; in test [9] it was 20.2%; in [10], 17.2%.

Consider `CCCCCCCCn1ccc2cc(NC(=O)Cn3cc(CN4CCN(CC)CC4)nn3)ccc21`, for which the growth in test [1] was 101%; in [2] it was 88%; in [3] it was 64.1%; in test [4] it was 47.5%; in test [5] it was 99.2%; in test [6] it was 111%. For the same molecule, the growth in test [7] is 69.6%; in test [8], 90.5%; in [9], -41.2% (active); in test [10] it was 39.3%.

Take `O=C1NC(=O)c2c1c1c3ccccc3[nH]c1c1oc3ccc(F)cc3c21`: the growth in test [1] is 89.4%; in test [2], 56.4%; in test [3], 74.6%; in test [4], 25%; in [5], 70.6%; in [6] it was 43.2%. The growth in [7] was 41.2%; in [8], -6.99% (active); in test [9], 73.6%; in [10], 76.2%.

Regarding `C[N+](C)(C/C=C/c1ccccc1)Cc1ccccc1`, the growth was 93.7% in test [1]; 92.7% in [2]; 101% in [3]; 82.4% in [4]; 96.3% in [5]; 99.4% in test [6]. For the same molecule, the growth in [7] is 97.2%; in test [8], 94.6%; in test [9], 149%; in test [10], 103%.

For the molecule `Cn1c(=O)c2c(nc(NC3=NS(=O)(=O)c4ccccc43)n2Cc2ccccc2)n(C)c1=O`, the growth in test [1] is 99.7%; in test [2] it was 91.5%; in test [3], 93%; in test [4], 81.2%; in test [5], 143%; in test [6], 97.5%. The growth is 83.7% in test [7], 60.4% in test [8], 104% in [9] and 106% in [10].

For the molecule `COc1cc(C2C3=C(COC3=O)N(CCO)c3cc4c(cc32)OCCO4)cc(OC)c1OC` (stereo not given), the growth in test [1] is 58.5%; in [2] it was 45.7%; in [3] it was 23.8%; in test [4] it was 54.3%; in [5], 60.3%; in test [6], 20.7%. For the same molecule, the growth in test [7] is 41.3%; in test [8], -28.8% (active); in test [9], 13.2%; in [10] it was 8.21% (active).

Regarding `CCN(CC)CCCNCc1cc(-c2ccccc2)nc2cc(Cl)ccc12`, the growth in test [1] is -61.9% (active); in test [2] it was 80.9%; in test [3], 38.2%; in test [4], 11%; in test [5], 42.8%; in [6], 66.2%. For the same molecule, the growth in test [7] is 50.5%; in test [8], 22.3%; in [9] it was 10.4%; in test [10], 13.6%.

In the case of `CC(=O)N/C(=C1/OC(C(O)C(O)C(O)CO)CN1C)[P+](c1ccccc1)(c1ccccc1)c1ccccc1` (stereo not given), the growth in test [1] was 99.5%; in [2], 90.3%; in test [3], 96.2%; in [4], 79.4%; in test [5] it was 104%; in test [6], 100%. For the same molecule, the growth is 90.6% in test [7], 120% in test [8], 97.1% in [9] and 102% in test [10].

Consider `O=C(CCCCNC(=O)c1cc(=O)c(O)co1)Nc1ccccc1`, for which the growth is 98.8% in test [1]; 95.6% in test [2]; 88.4% in test [3]; 76.4% in test [4]; 98.3% in [5]; 31.5% in test [6]. Besides, the growth in test [7] is 94.3%; in [8], 98.2%; in test [9] it was 6.26% (active); in test [10] it was 20.3%.

With `COc1cccc(/C=C/C(=O)c2cc3c(N)c(C(=O)Nc4ccccc4C)sc3nc2C)c1`, the growth in [1] was 27.3%; in test [2] it was 91.7%; in [3], 13.9%; in test [4], 38.5%; in test [5], 74.1%; in [6], 56.1%. The growth in test [7] was 32.2%; in test [8], 75.7%; in test [9], 9.22% (active); in test [10], 32.6%.

With `O=C1Nc2ccc(F)cc2/C1=N/c1nnc(Sc2ccccc2)s1`, the growth was 102% in [1]; 101% in test [2]; 95.4% in test [3]; 80.2% in test [4]; 111% in test [5]; 82.2% in test [6]. Also, the growth is 75.1% in test [7], 79% in test [8], 47.7% in test [9] and 77.2% in [10].

Take `CCCCCCOC(=O)CC1=C(C)/C(=C/c2[nH]c(-c3ccc[nH]3)cc2OC)N=C1C`: the growth in [1] was -49.5% (active); in test [2] it was -35% (active); in [3], -63% (active); in test [4] it was -86.9% (active); in test [5], -24.9% (active); in test [6], -19.5% (active). The growth was 0.637% (active) in [7], -49.4% (active) in test [8], -22.5% (active) in [9] and -30.3% (active) in test [10].

Regarding `O=C(Nc1cccnc1Nc1ccc(Cl)cc1)c1cn(Cc2ccc(F)cc2)nn1`, the growth was 102% in test [1]; 92.6% in [2]; 95.9% in test [3]; 70.9% in test [4]; 96.9% in [5]; 101% in [6]. In addition, the growth was 93.1% in test [7], 88.6% in test [8], 98.6% in test [9] and 106% in test [10].
